Laboratory results from PubChem BioAssay (NCATS).
Results filed as inconclusive are left out. Where a call stands in place of a potency, no number is given. Calls of active or inactive are those of the source. Calls follow the shape of the dose curve; as a rule, active = well fitted curve in the direction sought with a large enough effect; inconclusive = small, poorly fitted or top-dose-only effect, or another doubt; inactive = no such curve, though single readings can be large; an effect the other way counts as inactive or inconclusive.

Experiments:
[1] = qHTS of pediatric cancer cell lines to identify multiple opportunities for drug repurposing: Confirmatory screen for Rh30 cells (AID 1347126); settings: Rh30 rhabdomyosarcoma cell viability; series mostly up to 45.9 µM; also: nearly all actives have a fitted effect of over 55% in size; also: potency is read from the fitted curve at half-maximal effect
Method in brief: (§1)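 Cells (500-1,000/well) rested 5 h, then received compounds for 48 h; metabolically active cells were measured by CellTiter-Glo luminescence. Final concentrations spanned up to 46 µM (MIPE, 11-point) or 0.59 nM-46 µM (NPC, 8-point) in primary screens, 11-point in follow-ups.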

[2] = qHTS of pediatric cancer cell lines to identify multiple opportunities for drug repurposing: Confirmatory screen for OHS-50 cells (AID 1347128); settings: OHS-50 osteosarcoma cells viability; series mostly up to 45.9 µM;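 also: compound exposure lasted 48 h at 37 degrees C; nearly all actives have a fitted effect of over 55% in size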; also: potency is read from the fitted curve at half-maximal effect
Method in brief: as §1

[3] = qHTS of pediatric cancer cell lines to identify multiple opportunities for drug repurposing: Confirmatory screen for SK-N-SH cells (AID 1347129); settings: SK-N-SH neuroblastoma cell viability; series mostly up to 46.1 µM;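 also: cells exposed to compound for 48 h before viability read; nearly all actives have a fitted effect of over 60% in size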
Method in brief: as §1

[4] = system: Zika virus NS2B-NS3 protease; test: Primary screen GU AMC qHTS for Zika virus inhibitors (AID 1347154); settings: Zika NS2B-NS3 unlinked protease, AMC fluorogenic substrate; series mostly up to 54.1 µM; also: nearly all actives have a fitted effect of over 70% in size
Method in brief: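 Fluorogenic AMC-substrate cleavage by noncovalent NS2B-NS3 protease complex (25 nM, pH 8.0 Tris buffer with Tween 20) followed for 15 minutes at room temperature (~20% conversion). Percent inhibition from ex340/em450 signal change, fitted by 4-parameter Hill equation.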

[5] = qHTS of pediatric cancer cell lines to identify multiple opportunities for drug repurposing: Confirmatory screen for Saos-2 cells (AID 1347127); settings: Saos-2 osteosarcoma cell viability; series mostly up to 45.9 µM; also: nearly all actives have a fitted effect of over 60% in size; also: potency is read from the fitted curve at half-maximal effect
Method in brief: as §1

Row | Compound | Potency [1] | Potency [2] | Potency [3] | Potency [4] | Potency [5]
1 | CCOC(=O)O[C@]1(C(=O)OCCl)CC[C@H]2[C@@H]3CCC4=CC(=O)C=C[C@]4(C)[C@H]3[C@@H](O)C[C@@]21C | inactive | inactive | inactive | inactive | –
2 | CCC1(c2cnc[nH]2)Cc2ccccc2C1 | 10.4 µM (active) | inactive | inactive | inactive | 9.27 µM (active)
3 | CCN(CC)CC(=O)OCC(=O)[C@@]1(O)CC[C@H]2[C@@H]3CCC4=CC(=O)CC[C@]4(C)[C@H]3[C@@H](O)C[C@@]21C | – | inactive | inactive | – | inactive
4 | C[C@H]1C[C@H]2[C@@H]3CCC4=CC(=O)C=C[C@]4(C)[C@H]3C(=O)C[C@]2(C)[C@@]1(O)C(=O)CO | – | – | inactive | inactive | 3.69 µM (active)
5 | CCC1=C[C@@H]2CN(C1)Cc1c([nH]c3ccccc13)[C@@](C(=O)OC)(c1cc3c(cc1OC)N(C)[C@H]1[C@@](O)(C(=O)OC)[C@H](OC(C)=O)[C@]4(CC)C=CCN5CC[C@]31[C@@H]54)C2 | – | – | – | inactive | 0.0185 µM (active)
6 | CC(=O)OCC(=O)[C@@]1(O)CCC2C3CCC4=CC(=O)CC[C@]4(C)C3[C@@H](O)C[C@@]21C (stereo not given in full) | – | inactive | inactive | inactive | –
7 | O=c1[nH]sc2cc(Cl)ccc12 | 6.57 µM (active) | – | inactive | inactive | –
8 | CC(C)(C)CC(=O)OCC(=O)[C@@]1(O)CC[C@H]2[C@@H]3CCC4=CC(=O)C=C[C@]4(C)[C@H]3[C@@H](O)C[C@@]21C | – | inactive | inactive | inactive | inactive
9 | CCCCC(=O)OCC(=O)[C@H]1[C@H](C)C[C@H]2[C@@H]3C[C@H](F)C4=CC(=O)C=C[C@]4(C)[C@@]3(F)[C@@H](O)C[C@@]21C | 14.7 µM (active) | 20.8 µM (active) | inactive | inactive | –
10 | CCCC(=O)O[C@]1(C(=O)COC(=O)CC)CC[C@H]2[C@@H]3CCC4=CC(=O)CC[C@]4(C)[C@H]3[C@@H](O)C[C@@]21C | – | inactive | inactive | inactive | inactive
